Hits are enriched below; roughly 7.9% of the tested compounds scored in any of these assays.
HCMV antiviral: inhibitors of human cytomegalovirus; activity change, negative = inhibition, % at 57.5 µM; 410,000 tested, 4.5% active; AID 1259415; HFF cells, HCMV-luciferase reporter, 72 h; active compounds read low; in the data active = activity change below about -60%; inconclusive = no clear call, values can overlap the other calls; inactive = above about -39%
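After 16 h attachment at 37C, HFF cells received test compound and HCMV-luciferase (1 PFU/cell); reporter luminescence read 72 h later, data normalized against buffer-only and known inhibitor Salinomycin.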
Marburg entry inh: Marburg virus entry inhibition. Marburg virus pseudotyped entry inhibition, cell reporter. Potency, µM (highest dose often 37.8 µM), actives largely listed as inhibitors. 300,000 tested, 1.8% active. AID 540276; calls by dose curve; tested in HEK293 cells
LASV entry inh: Lassa virus entry inhibition. 300,000 tested, 1.2% active. Potency, µM (series often up to 37.9 µM), actives largely listed as inhibitors. Lassa virus pseudotype entry inhibition, cell reporter; calls by dose curve; tested in HEK293 cells; note: nearly all actives have a fitted effect of over 50% in size
FMDV antiviral: blocks foot and mouth disease virus; FMDV antiviral cell-based qHTS; AID 1159524; Potency, µM (doses to about 57.9 µM), most hits filed as inhibitors; 410,000 tested, 1.2% active; calls by dose curve; tested in HEK293T cells; note: read-out not given here; nearly all actives have a fitted effect of over 45% in size
HCV inhibitor: blocks hepatitis C virus; Potency, µM (series often up to 41.8 µM), most hits filed as inhibitors; AID 651820; 340,000 tested, 3.4% active; Huh7.5.1 HCVcc-Cre infection, luciferase reporter, 44 h; active = well fitted inhibition curve with a large enough effect; inconclusive = small, poorly fitted or top-dose-only effect, or another doubt; inactive = no such curve, though single readings can be large or run the other way
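Compounds are dispensed onto cells plated 4 h earlier at 1,000 per well, with HCVcc-Cre virus (about 0.5 moi) added next. Following 44 h of culture, luminescent signal is measured for 15 sec after 15 min with substrate at room temperature.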
A number is an active result; n = inactive; u = inconclusive; x = no result shown.

SMILES	HCMV antiviral	Marburg entry inh	LASV entry inh	FMDV antiviral	HCV inhibitor
NC(N)=Nc1ccc2[nH]c3c(c2c1)C[C@@]1(O)[C@H]2Cc4ccc(O)c5c4[C@@]1(CCN2CC1CC1)[C@H]3O5	x	25.9µM	2.31µM	u	u
COc1ccc(Sc2ccc(/C=C3\C(=O)NN(c4ccccc4)C3=O)o2)cc1	n	u	n	39.8µM	n
O=C(Cn1ncn2c(cc3sccc32)c1=O)NCCc1ccccc1	n	u	x	n	x
O=C(NCCCN1CCCCCC1)c1ccc2c(c1)sc1nc(-c3ccccc3)cn12	x	x	n	n	x
CC1=C(C(=O)OCc2ccc3c(c2)OCO3)C(c2ccccc2)NC(=O)N1 (stereo not drawn)	-92	u	u	x	u
Cc1csc(SCC(=O)N2CCCC2)n1	-71	n	n	n	n
COc1ccc(C(=O)c2cc([N+](=O)[O-])ccc2N2CCN(C)CC2)cc1	n	7.1µM	n	n	u
COc1cc(NC(=O)CCS(=O)(=O)c2nc(-c3cccs3)cc(C(F)(F)F)n2)cc(OC)c1OC	-98	u	u	25µM	x
C1CCN(c2c3c(nc4nnnn24)CCCC3)CC1	-63.8	n	n	n	n
Nc1ccc2oc(-c3cccc(Br)c3)nc2c1	x	n	u	n	u
Cc1ccsc1CN(C(=O)c1ccc(OCC(C)C)cc1)C1CCS(=O)(=O)C1 (stereo not drawn)	n	n	8.9µM	n	x
COc1cc(OC)cc(C(=O)O/N=C(\N)c2ccccn2)c1	-61	x	x	n	u
CCCCCCCCOC(=O)c1c(CSC(=N)N)n(C)c2cc(Br)c(OC(C)=O)cc12	-91.7	x	x	u	11.2µM
CS(=O)(=O)c1ncc(N(Cc2ccco2)Cc2cccs2)c(C(=O)Nc2ccccc2F)n1	n	n	n	n	x
CCN(CC)C(=O)[C@H]1C[C@H](CC(=O)NCCCN(C)C)C(=O)N2CCc3c([nH]c4cc(-c5ccco5)ccc34)[C@]12C	n	x	x	n	u
O=S(=O)(Nc1cccnc1)c1cccc(C(F)(F)F)c1	n	n	u	n	n
COc1ccc(-c2cc(NC=O)c3ncc(-c4ccc(OC)c(OC)c4)n3c2)cn1	n	x	x	x	x
CCn1c(=NC(=O)c2cccc(N3C(=O)CCC3=O)c2)sc2c(C)ccc(OC)c21	n	n	u	n	n
CC(C)c1ccc(NC(=O)c2cnc3sc(N4CCCC4)nn3c2=O)cc1	u	x	n	n	x
Cc1ccccc1CNC(=O)C(=O)NCCC1CCCCN1S(=O)(=O)c1cccs1 (stereo not drawn)	n	10µM	u	n	u
Cn1c(=O)oc2cc(S(=O)(=O)N3CCCC(C(=O)N4CCN(c5ccc(F)cc5)CC4)C3)ccc21 (stereo not drawn)	n	u	n	u	x
Cc1cccc(Nc2ncnc(N)c2[N+](=O)[O-])n1	-78.6	n	n	n	n
CCN1CCCC1CN(Cc1cc2ccc(C)cc2[nH]c1=O)C(=S)Nc1cccc(OC)c1 (stereo not drawn)	n	10µM	u	n	u
C/C(N)=C(/C#N)C(=O)CSc1nc2ccccc2c(=O)n1Cc1ccc(F)cc1	n	x	x	n	n
CCOC(=O)c1cc(-c2ccccc2)n(-c2cccc(C(=O)Nc3cccc(SC)c3)c2)c1C	u	x	n	n	x
SMILES	HCMV antiviral	Marburg entry inh	LASV entry inh	FMDV antiviral	HCV inhibitor
COc1ccc(C2c3ccc(O)cc3Oc3ncn4nc(-c5cccnc5)nc4c32)cc1OC (stereo not drawn)	n	u	u	u	28µM
Cc1cccc(C2CC3(CC(C)(C)NC(=S)N3)Oc3cc(O)ccc32)c1 (stereo not drawn)	n	u	u	n	10µM
O=C(CSCC(=O)Nc1ccccc1)N/N=C/c1c(O)ccc2ccccc12	-104	u	26µM	n	10µM
Cc1cccc(N2C(=O)c3cccc4c(N)ccc(c34)C2=O)c1	u	u	u	n	10µM
COc1ccccc1N1CCN(C(=O)CCn2nc(C)c(S(=O)(=O)N3CCCC3)c2C)CC1	n	x	n	n	x
CCN(CC)CCn1c(SCC(=O)Nc2cccc(OC)c2)nc2c(sc3ccccc32)c1=O	n	u	u	n	1.8µM
CCOC(=O)c1cc(C#N)c(N2CCCNCC2)nc1C(F)(F)F	n	x	x	n	15.8µM
COC(=O)CNC(=O)CSc1nc2sc(-c3ccccc3)cc2c(=O)n1-c1ccccc1	n	x	x	n	n
O=C(Nc1ccc2oc(-c3cccnc3)nc2c1)c1ccc(-c2cccc(OC(F)(F)F)c2)o1	-82	x	n	u	x
COc1ccccc1-n1c(/C=C/c2ccccn2)nc2ccccc2c1=O	-101.1	u	u	u	u
Cc1ccc(NC(=O)CCCc2c[nH]c3ccccc23)nc1	-98.5	x	x	n	n
O=S(=O)(O)c1cccc2c(N=Nc3ccc(O)c4ncccc34)cccc12	x	n	x	u	u
Cc1ccc(C(=O)c2c3ccc([N+](=O)[O-])cc3[n+]([O-])n2CCCC(N)=O)cc1	n	x	x	n	10µM
Cc1cnc(SCC2CCCO2)nc1C1CCCN(C(=O)C2=NNC(=O)CC2)C1 (stereo not drawn)	x	x	x	n	x
Cc1ccc(NC(=O)CNc2cccc(Br)c2)cc1S(=O)(=O)N1CCOCC1	n	x	x	n	u
O=C(NCc1ccccc1)c1nn(-c2ccccc2)nc1CO	u	u	u	n	x

High-throughput results from PubChem BioAssay.
